# Measured values as given in publication PMC7862700, “An all-to-all approach to the identification of sequence-specific readers for epigenetic DNA modifications on cytosine”.
# Assays:
# Assay in all cases: DAPPL (digital affinity profiling via proximity ligation, sequencing); 10 mM Tris-HCl pH 7.5, 50 mM NaCl, 1 mM DTT, 4% glycerol, room temperature, 30 min; GST-TFs on glutathione beads, 16-mer random dsDNA library, 0.1% formaldehyde crosslink after washing; high values mean tight binding
# FEV = molecular target: T1, FEV (Homo sapiens, UniProt Q99581 1-238); settings: protein: recombinant; tags: N-terminal GST; dsDNA, one strand shown
# T1 sequence: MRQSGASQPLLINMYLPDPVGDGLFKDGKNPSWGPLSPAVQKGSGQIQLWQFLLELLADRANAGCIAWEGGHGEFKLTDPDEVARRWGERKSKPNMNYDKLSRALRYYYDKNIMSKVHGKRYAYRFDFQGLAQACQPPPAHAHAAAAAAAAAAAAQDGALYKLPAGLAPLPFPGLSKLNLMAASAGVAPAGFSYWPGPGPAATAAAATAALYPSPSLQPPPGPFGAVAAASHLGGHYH
# Outline: (§1)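 Beads coated with glutathione captured GST-fused human transcription factors that had been expressed in yeast, and the factors were then given DNA barcodes and pooled with a tag-only sample. The pools were incubated with 200 nmole of a random double-stranded 16-mer DNA library in Tris/NaCl/DTT/glycerol buffer for 30 min at room temperature, washed, crosslinked with 0.1% formaldehyde and proximity-ligated with BsaI/T4 ligase at 37 °C for 1 h. PCR amplification and Illumina NextSeq500 sequencing came last. Binding signal is each hexamer's read frequency for a factor divided by its frequency for the tag-only sample.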
# ETV5 = ETV5 (Homo sapiens, UniProt P41161 1-510); settings: protein: recombinant; tags: N-terminal GST; dsDNA, one strand shown
# Sequence of ETV5 (P41161 whole entry): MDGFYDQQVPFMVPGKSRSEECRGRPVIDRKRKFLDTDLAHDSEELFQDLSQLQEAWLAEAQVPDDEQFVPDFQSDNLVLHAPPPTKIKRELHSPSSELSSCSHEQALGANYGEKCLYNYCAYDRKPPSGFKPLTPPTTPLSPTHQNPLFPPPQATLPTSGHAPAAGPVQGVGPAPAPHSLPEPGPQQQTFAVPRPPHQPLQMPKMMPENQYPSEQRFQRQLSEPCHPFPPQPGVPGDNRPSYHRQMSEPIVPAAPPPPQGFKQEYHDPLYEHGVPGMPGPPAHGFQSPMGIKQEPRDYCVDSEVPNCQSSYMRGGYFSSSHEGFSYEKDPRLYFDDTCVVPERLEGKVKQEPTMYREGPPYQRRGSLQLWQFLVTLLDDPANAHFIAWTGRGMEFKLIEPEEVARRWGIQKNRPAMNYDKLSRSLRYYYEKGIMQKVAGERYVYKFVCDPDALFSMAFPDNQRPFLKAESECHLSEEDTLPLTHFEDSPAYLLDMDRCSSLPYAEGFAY
# Outline: as §1
# HSF1 = HSF1 (Homo sapiens, UniProt Q00613 1-529); settings: protein: recombinant; tags: N-terminal GST; chain copies: 3; dsDNA, one strand shown
# Sequence of HSF1 (Q00613 whole entry): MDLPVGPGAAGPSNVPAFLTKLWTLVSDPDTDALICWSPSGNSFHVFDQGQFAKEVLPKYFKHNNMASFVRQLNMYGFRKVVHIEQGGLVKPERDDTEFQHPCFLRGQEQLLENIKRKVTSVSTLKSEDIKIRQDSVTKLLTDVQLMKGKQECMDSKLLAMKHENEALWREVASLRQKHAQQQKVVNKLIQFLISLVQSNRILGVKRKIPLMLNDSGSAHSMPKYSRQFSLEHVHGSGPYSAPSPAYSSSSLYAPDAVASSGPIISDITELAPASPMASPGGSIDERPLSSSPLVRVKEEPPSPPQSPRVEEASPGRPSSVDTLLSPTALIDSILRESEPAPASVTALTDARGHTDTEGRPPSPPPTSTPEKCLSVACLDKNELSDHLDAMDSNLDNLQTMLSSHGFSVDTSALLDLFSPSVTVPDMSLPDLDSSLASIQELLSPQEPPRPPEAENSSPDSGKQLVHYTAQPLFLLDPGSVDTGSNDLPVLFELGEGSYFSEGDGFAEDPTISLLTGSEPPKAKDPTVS
# Outline: as §1
# SPIC = molecular target: T2, SPIC (Homo sapiens, UniProt Q8N5J4 1-248); settings: protein: recombinant; tags: N-terminal GST; dsDNA, one strand shown
# T2 sequence: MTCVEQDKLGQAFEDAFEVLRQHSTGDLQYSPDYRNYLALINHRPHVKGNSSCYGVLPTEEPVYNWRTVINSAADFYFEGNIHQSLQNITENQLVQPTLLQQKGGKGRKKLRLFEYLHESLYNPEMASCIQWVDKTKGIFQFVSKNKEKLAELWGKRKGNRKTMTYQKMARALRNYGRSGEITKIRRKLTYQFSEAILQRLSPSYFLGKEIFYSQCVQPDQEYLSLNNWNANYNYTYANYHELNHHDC
# Outline: as §1
# ELF4 = ELF4 (Homo sapiens, UniProt Q99607 1-663); settings: protein: recombinant; tags: N-terminal GST; dsDNA, one strand shown
# Sequence of ELF4 (Q99607 whole entry): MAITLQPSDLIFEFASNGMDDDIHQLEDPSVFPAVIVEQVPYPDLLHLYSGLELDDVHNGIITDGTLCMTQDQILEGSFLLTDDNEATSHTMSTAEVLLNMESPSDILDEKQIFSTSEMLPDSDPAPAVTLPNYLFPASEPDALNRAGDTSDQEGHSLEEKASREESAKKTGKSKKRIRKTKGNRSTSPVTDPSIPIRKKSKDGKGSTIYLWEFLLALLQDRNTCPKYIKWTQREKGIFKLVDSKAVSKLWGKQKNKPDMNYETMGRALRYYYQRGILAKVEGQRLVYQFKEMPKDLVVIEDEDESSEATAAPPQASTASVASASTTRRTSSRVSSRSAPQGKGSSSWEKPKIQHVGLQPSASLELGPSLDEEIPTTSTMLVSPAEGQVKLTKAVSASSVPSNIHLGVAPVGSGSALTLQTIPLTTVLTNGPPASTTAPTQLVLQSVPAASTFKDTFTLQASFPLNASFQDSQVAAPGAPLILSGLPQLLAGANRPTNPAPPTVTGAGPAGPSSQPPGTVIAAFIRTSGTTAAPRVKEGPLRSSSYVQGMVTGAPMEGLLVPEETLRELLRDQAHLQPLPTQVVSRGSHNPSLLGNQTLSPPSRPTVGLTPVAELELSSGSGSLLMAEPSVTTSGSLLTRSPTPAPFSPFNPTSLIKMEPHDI
# Outline: as §1
# ELK4 = molecular target: T3, ELK4 (Homo sapiens, UniProt P28324-2 1-405); settings: protein: recombinant; tags: N-terminal GST; dsDNA, one strand shown
# T3 sequence: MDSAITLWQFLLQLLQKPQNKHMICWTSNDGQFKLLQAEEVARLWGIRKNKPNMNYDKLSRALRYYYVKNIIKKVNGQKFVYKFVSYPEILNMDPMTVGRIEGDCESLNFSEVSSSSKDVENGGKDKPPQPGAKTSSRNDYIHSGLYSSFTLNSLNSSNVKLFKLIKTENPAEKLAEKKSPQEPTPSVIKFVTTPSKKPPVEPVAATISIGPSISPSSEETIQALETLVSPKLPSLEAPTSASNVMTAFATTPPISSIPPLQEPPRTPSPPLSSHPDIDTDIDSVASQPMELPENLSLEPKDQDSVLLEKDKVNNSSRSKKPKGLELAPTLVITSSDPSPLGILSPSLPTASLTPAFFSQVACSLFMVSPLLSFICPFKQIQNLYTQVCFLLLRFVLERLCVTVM
# Outline: as §1
# ETV2 = molecular target: T4, ETV2 (Homo sapiens, UniProt O00321 1-342); settings: protein: recombinant; tags: N-terminal GST; dsDNA, one strand shown
# T4 sequence: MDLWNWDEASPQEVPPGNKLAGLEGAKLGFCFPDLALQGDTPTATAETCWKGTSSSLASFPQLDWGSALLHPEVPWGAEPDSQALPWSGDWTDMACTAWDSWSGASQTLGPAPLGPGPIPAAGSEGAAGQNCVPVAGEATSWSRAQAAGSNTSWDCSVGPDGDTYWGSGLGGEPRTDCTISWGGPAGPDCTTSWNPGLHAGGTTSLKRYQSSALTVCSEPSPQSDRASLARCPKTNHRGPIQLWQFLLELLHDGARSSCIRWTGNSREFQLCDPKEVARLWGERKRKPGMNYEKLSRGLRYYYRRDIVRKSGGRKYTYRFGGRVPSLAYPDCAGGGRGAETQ
# Outline: as §1
# ELF3 = molecular target: T5, ELF3 (Homo sapiens, UniProt P78545 1-371); settings: protein: recombinant; tags: N-terminal GST; dsDNA, one strand shown
# T5 sequence: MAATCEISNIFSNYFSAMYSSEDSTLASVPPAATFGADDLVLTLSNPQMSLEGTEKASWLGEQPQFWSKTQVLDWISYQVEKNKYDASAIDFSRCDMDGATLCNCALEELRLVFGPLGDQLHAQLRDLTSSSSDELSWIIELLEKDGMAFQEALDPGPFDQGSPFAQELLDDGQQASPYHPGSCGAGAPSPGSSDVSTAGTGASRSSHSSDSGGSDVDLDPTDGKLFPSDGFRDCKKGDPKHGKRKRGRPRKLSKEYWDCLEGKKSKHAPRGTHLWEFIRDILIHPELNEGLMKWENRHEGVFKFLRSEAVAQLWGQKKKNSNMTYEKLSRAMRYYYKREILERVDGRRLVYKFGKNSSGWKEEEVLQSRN
# Outline: as §1
# CRX = CRX (Homo sapiens, UniProt O43186 1-299); settings: protein: recombinant; tags: N-terminal GST; dsDNA, one strand shown
# Sequence of CRX (O43186 whole entry): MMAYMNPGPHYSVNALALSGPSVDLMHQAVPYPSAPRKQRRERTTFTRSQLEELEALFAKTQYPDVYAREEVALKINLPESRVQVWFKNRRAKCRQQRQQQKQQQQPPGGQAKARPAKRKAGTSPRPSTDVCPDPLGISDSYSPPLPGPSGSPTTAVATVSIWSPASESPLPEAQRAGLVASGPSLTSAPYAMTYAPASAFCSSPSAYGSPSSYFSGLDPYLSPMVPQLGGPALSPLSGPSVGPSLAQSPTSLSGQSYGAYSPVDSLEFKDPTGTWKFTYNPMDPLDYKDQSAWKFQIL
# Outline: as §1
# ETV1 = ETV1 (Homo sapiens, UniProt P50549 1-477); settings: protein: recombinant; tags: N-terminal GST; dsDNA, one strand shown
# Sequence of ETV1 (P50549 whole entry): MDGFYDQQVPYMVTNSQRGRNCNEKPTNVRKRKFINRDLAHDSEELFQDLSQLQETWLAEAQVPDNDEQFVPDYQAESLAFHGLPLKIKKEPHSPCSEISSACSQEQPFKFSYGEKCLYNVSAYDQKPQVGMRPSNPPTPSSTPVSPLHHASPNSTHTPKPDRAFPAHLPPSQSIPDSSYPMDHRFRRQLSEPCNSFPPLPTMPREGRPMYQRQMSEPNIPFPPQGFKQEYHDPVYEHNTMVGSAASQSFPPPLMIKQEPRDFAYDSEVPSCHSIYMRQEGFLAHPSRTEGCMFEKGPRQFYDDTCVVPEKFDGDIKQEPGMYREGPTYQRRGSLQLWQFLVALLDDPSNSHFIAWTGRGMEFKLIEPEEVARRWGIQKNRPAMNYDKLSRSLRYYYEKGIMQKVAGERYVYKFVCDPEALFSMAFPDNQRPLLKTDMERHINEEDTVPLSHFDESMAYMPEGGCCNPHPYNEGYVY
# Outline: as §1
# ERF = molecular target: T6, ERF (Homo sapiens, UniProt P50548 1-548); settings: protein: recombinant; tags: N-terminal GST; dsDNA, one strand shown
# T6 sequence: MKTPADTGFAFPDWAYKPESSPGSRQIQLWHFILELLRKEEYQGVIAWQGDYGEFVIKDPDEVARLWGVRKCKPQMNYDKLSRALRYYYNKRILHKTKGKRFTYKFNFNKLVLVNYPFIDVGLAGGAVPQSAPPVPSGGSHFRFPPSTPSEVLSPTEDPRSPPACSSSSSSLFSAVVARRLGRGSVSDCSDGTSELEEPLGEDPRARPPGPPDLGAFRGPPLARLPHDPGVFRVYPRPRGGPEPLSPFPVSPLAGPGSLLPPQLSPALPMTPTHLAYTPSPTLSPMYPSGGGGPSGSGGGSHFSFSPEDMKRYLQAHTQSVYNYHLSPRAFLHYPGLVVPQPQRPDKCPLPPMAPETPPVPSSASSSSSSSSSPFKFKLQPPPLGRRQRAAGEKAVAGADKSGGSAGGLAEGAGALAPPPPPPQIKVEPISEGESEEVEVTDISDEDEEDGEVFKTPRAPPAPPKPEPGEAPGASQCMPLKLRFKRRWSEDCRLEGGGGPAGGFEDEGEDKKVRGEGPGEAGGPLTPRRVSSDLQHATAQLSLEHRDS
# Outline: as §1
# ETV3L = molecular target: T7, ETV3L (Homo sapiens, UniProt Q6ZN32 1-361); settings: protein: recombinant; tags: N-terminal GST; dsDNA, one strand shown
# T7 sequence: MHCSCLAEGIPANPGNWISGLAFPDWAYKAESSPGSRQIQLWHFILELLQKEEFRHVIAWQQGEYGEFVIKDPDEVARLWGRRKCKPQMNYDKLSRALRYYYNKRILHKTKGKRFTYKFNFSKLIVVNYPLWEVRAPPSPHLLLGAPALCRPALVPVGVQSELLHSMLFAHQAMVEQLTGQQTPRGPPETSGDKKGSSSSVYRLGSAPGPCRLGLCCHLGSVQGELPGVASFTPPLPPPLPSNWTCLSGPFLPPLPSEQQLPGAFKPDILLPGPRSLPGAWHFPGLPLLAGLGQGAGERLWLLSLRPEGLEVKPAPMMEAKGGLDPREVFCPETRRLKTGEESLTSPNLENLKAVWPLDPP
# Outline: as §1
# ETS2 = molecular target: T8, ETS2 (Homo sapiens, UniProt P15036 1-469); settings: protein: recombinant; tags: N-terminal GST; dsDNA, one strand shown
# T8 sequence: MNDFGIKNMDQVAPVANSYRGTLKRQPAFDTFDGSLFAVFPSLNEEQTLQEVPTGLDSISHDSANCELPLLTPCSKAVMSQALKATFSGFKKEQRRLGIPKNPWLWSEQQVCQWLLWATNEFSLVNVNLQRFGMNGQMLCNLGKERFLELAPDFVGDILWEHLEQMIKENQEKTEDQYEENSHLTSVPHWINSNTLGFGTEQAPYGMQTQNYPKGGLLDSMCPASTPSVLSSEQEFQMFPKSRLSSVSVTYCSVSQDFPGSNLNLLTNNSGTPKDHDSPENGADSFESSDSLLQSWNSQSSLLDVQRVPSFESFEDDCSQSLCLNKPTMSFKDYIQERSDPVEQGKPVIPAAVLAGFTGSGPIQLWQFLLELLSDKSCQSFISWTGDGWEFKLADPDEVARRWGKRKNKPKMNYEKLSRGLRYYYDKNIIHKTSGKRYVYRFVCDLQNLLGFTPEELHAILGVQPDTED
# Outline: as §1
# SPDEF = molecular target: T9, SPDEF (Homo sapiens, UniProt O95238 1-335); settings: protein: recombinant; tags: N-terminal GST; dsDNA, one strand shown
# T9 sequence: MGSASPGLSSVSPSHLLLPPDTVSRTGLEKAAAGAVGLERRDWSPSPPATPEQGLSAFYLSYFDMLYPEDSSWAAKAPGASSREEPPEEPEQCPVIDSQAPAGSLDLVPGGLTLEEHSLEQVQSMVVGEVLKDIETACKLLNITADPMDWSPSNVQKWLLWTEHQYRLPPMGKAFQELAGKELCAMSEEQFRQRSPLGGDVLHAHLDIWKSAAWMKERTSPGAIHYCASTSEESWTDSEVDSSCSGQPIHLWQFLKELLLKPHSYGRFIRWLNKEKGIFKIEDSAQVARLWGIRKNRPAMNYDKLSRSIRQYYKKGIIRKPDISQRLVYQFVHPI
# Outline: as §1
# ETV7 = molecular target: T10, ETV7 (Homo sapiens, UniProt Q9Y603 1-341); settings: protein: recombinant; tags: N-terminal GST; dsDNA, one strand shown
# T10 sequence: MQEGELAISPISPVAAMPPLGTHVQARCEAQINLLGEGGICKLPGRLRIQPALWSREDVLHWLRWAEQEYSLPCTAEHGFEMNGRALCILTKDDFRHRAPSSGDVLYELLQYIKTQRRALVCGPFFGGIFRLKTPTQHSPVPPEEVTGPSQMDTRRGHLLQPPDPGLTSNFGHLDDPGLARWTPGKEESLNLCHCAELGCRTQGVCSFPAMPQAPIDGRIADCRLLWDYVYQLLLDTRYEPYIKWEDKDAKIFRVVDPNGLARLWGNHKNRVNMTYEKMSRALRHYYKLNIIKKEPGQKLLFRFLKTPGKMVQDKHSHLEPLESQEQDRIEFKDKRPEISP
# Outline: as §1
# ELF5 = molecular target: T11, ELF5 (Homo sapiens, UniProt Q9UKW6-2 1-255); settings: protein: recombinant; tags: N-terminal GST; dsDNA, one strand shown
# T11 sequence: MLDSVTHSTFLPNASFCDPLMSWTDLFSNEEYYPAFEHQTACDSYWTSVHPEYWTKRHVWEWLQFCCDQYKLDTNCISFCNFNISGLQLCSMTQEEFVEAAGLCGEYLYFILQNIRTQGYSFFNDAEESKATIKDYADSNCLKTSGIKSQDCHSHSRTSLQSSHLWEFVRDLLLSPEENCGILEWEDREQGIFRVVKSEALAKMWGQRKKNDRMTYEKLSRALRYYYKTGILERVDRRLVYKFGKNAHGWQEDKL
# Outline: as §1
# ETV3 = molecular target: T12, ETV3 (Homo sapiens, UniProt P41162-2 1-143); settings: protein: recombinant; tags: N-terminal GST; dsDNA, one strand shown
# T12 sequence: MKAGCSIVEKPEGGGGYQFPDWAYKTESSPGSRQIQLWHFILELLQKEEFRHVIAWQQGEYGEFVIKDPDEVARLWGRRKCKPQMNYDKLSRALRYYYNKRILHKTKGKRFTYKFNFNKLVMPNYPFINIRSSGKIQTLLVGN
# Outline: as §1
# ETV6 = ETV6 (Homo sapiens, UniProt P41212 1-452); settings: protein: recombinant; tags: N-terminal GST; dsDNA, one strand shown
# Sequence of ETV6 (P41212 whole entry): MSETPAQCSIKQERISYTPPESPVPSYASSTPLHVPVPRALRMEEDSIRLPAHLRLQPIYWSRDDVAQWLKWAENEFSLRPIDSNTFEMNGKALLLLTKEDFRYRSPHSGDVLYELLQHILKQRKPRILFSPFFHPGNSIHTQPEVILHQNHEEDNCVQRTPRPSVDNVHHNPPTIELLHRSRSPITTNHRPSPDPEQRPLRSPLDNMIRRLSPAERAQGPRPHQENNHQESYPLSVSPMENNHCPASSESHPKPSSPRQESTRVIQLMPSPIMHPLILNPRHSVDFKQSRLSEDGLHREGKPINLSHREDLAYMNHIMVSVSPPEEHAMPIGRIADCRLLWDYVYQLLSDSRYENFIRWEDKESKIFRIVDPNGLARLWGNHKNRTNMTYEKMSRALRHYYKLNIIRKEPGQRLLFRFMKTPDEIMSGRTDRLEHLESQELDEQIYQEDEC
# Outline: as §1
sequence,measurement,setting,value
CACCTT,binding signal,FEV,"1.31 fold enrichment (6-mer frequency, TF over GST control)"
same,binding signal,ETV5,"1.18 fold enrichment (6-mer frequency, TF over GST control)"
same,binding signal,HSF1,"1.08 fold enrichment (6-mer frequency, TF over GST control)"
same,binding signal,SPIC,"1.2 fold enrichment (6-mer frequency, TF over GST control)"
same,binding signal,ELF4,"1.37 fold enrichment (6-mer frequency, TF over GST control)"
same,binding signal,ELK4,"1.39 fold enrichment (6-mer frequency, TF over GST control)"
same,binding signal,ETV2,"1.25 fold enrichment (6-mer frequency, TF over GST control)"
same,binding signal,ELF3,"1.26 fold enrichment (6-mer frequency, TF over GST control)"
same,binding signal,CRX,"1.1 fold enrichment (6-mer frequency, TF over GST control)"
same,binding signal,ETV1,"1.35 fold enrichment (6-mer frequency, TF over GST control)"
same,binding signal,ERF,"1.33 fold enrichment (6-mer frequency, TF over GST control)"
same,binding signal,ETV3L,"1.14 fold enrichment (6-mer frequency, TF over GST control)"
same,binding signal,ETS2,"1.24 fold enrichment (6-mer frequency, TF over GST control)"
same,binding signal,SPDEF,"1.31 fold enrichment (6-mer frequency, TF over GST control)"
same,binding signal,ETV7,"1.12 fold enrichment (6-mer frequency, TF over GST control)"
same,binding signal,ELF5,"1.21 fold enrichment (6-mer frequency, TF over GST control)"
same,binding signal,ETV3,"1.31 fold enrichment (6-mer frequency, TF over GST control)"
same,binding signal,ETV6,"1.25 fold enrichment (6-mer frequency, TF over GST control)"
